Records with an inconclusive call do not appear. Where a call stands in place of a potency, no number is given. A number with no mark means an inactive call. Calls of active or inactive are those of the source. Calls come from the whole dose curve; as a rule, active = well fitted curve in the direction sought with a large enough effect; inconclusive = small, poorly fitted or top-dose-only effect, or another doubt; inactive = no such curve, though single readings can be large; an effect the other way counts as inactive or inconclusive.
Assays:
[1] = Quantitative highthroughput screen to assess conditional lethalithy of NOMO1 cells grown in RPMI1640 with untreated serum (RPMI+s) (AID 1963876); note: nearly all actives have a fitted effect of over 35% in size; note: potency is the fitted concentration of half-maximal effect
Procedure, shortened: (§1)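 Each medium arm—HPLM with 10% dialyzed FBS, or RPMI1640 with 5 mM glucose and 10% untreated or dialyzed FBS—was screened against an 11-point, 3-fold compound titration for 48 h at 37 °C, with CellTiter-Glo luminescence as endpoint.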

[2] = Quantitative highthroughput screen to assess conditional lethalithy of NOMO1 cells grown in RPMI1640 with dialyzed fetal bovine serum (RPMI+ds) (AID 1963877); note: nearly all actives have a fitted effect of over 30% in size; note: potency is the fitted concentration of half-maximal effect; for viability: series mostly up to about 46 µM
Procedure, shortened: as §1

[3] = Quantitative highthroughput screen to assess conditional lethalithy of NOMO1 cells grown in Human Plasma-Like Medium with dialyzed fetal bovine serum (HPLM+ds) (AID 1963878); note: nearly all actives have a fitted effect of over 35% in size; note: potency is the fitted concentration of half-maximal effect
Procedure, shortened: as §1

[4] = Quantitative highthroughput screen to assess conditional lethalithy of P12 Ichikawa cells grown in RPMI1640 with untreated serum (RPMI+s) (AID 1963881); details: Potency: viability; note: nearly all actives have a fitted effect of over 35% in size; note: potency is the fitted concentration of half-maximal effect; for viability: series mostly up to about 46 µM
Procedure, shortened: as §1

[5] = Cellular viability qHTS for adrenocortical cancer (ACC) cell line SW-13 (AID 1963989); details: SW-13 ACC cells viability, CellTiter-Glo, 48 h; activity (max response): active compounds read low;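 note: cells grown in serum-free medium with ITS supplement; nearly all actives have a fitted effect of over 65% in size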
Procedure, shortened: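 IC50 and maximal-response values come from four-parameter logistic fits of titration data. SW-13 cells in serum-free medium received compounds (up to 46 uM final) for 48 h before CellTiter-Glo luminescence.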

[6] = Cellular viability qHTS for adrenocortical cancer (ACC) cell line NCI-H295R (AID 1963990); note: nearly all actives have a fitted effect of over 60% in size; note: potency is the fitted concentration of half-maximal effect
Procedure, shortened: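 Adrenocortical carcinoma cells, suspended at 300 000 cells/mL in serum-free DMEM plus ITS, rested overnight before pin transfer of compound. After two days' incubation, ATP-dependent luminescence was recorded and curve-fitted.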

[7] = Quantitative highthroughput screen to assess conditional lethalithy of P12 Ichikawa cells grown in RPMI1640 with dialyzed fetal bovine serum (RPMI+ds) (AID 1963880); details: Potency: P12-Ichikawa viability; note: nearly all actives have a fitted effect of over 35% in size; note: potency is the fitted concentration of half-maximal effect
Procedure, shortened: as §1

[8] = Quantitative highthroughput screen to assess conditional lethalithy of SEM cells grown in Human Plasma-Like Medium with dialyzed fetal bovine serum (HPLM+ds) (AID 1963882); note: nearly all actives have a fitted effect of over 35% in size; note: potency is the fitted concentration of half-maximal effect; for viability: series mostly up to about 46 µM
Procedure, shortened: as §1

[9] = Quantitative highthroughput screen to assess conditional lethalithy of SEM cells grown in RPMI1640 with dialyzed fetal bovine serum (RPMI+ds) (AID 1963884); note: nearly all actives have a fitted effect of over 35% in size; note: potency is the fitted concentration of half-maximal effect; for viability: series mostly up to about 46 µM
Procedure, shortened: as §1

[10] = Quantitative highthroughput screen to assess conditional lethalithy of SEM cells grown in RPMI1640 with unreated serum (RPMI+s) (AID 1963883); note: nearly all actives have a fitted effect of over 35% in size; note: potency is the fitted concentration of half-maximal effect
Procedure, shortened: as §1

Row | Structure (SMILES) | Potency [1] | Potency [2] | Potency [3] | Potency [4] | activity (max response) [5] [%] | Potency [6] | Potency [7] | Potency [8] | Potency [9] | Potency [10]
1 | Cc1ccc(C2=Nc3ccc(Cl)cc3OC2)cc1 | inactive | inactive | inactive | 20900 nM (active) | -18.7 | inactive |  |  |  | 
2 | Cc1nc(NC(=O)N2CCC[C@@H]2C(N)=O)sc1-c1ccnc(C(C)(C)C(F)(F)F)c1 | 2960 nM (active) | 2640 nM (active) | 2640 nM (active) | 3320 nM (active) |  |  | 5900 nM (active) | 1480 nM (active) | 2960 nM (active) | 
3 | C[C@]12CCC(=O)C=C1CC[C@@H]1[C@H]2[C@@H](O)C[C@@]2(C)[C@H]1CC[C@]2(O)C(=O)CO | inactive | inactive | inactive |  |  |  |  | inactive |  | 
4 | COc1ccc2cc1Oc1ccc(cc1)C[C@H]1c3cc(c(OC)cc3CCN1C)Oc1c(OC)c(OC)cc3c1[C@H](C2)N(C)CC3 | inactive | inactive | inactive |  |  |  |  | inactive |  | 
5 | CCC[C@@H](NC(=O)[C@@H]1[C@H]2CCC[C@@H]2CN1C(=O)[C@@H](NC(=O)[C@@H](NC(=O)c1cnccn1)C1CCCCC1)C(C)(C)C)C(=O)C(=O)NC1CC1 | inactive | inactive | inactive | inactive |  |  | inactive | inactive | inactive | inactive
6 | CC1(C)OC2CC3C4CC(F)C5=CC(=O)C=CC5(C)C4C(O)CC3(C)[C@]2(C(=O)CO)O1 (some centres not stated) | inactive | inactive | inactive |  |  |  |  | 2350 nM (active) |  | 
7 | CC(CCc1ccc(O)cc1)NCCc1ccc(O)c(O)c1 (configuration not stated) | inactive | inactive | inactive |  | -9.68 | inactive |  | 20900 nM (active) | 20900 nM (active) | 20900 nM (active)
8 | CC(C)(C)[N+]([O-])=Cc1ccc(S(=O)(=O)O)cc1S(=O)(=O)O | inactive | inactive | inactive | inactive |  |  | inactive | inactive | inactive | inactive
9 | O=c1c2ccccc2nc2n1CCc1c-2[nH]c2ccccc12 | inactive | inactive | inactive | 13200 nM (active) |  |  |  |  |  | 
10 | CCC(C=C[C@@H]1OC(=O)C=C[C@H]1C)=C[C@H](C)CC=CC(C)=C[C@@H](C)C(=O)[C@@H](C)[C@H](O)[C@@H](C)CC(C)=CC(=O)O | 110 nM (active) | 87.7 nM (active) | 78.2 nM (active) | 87.7 nM (active) |  |  | 87.7 nM (active) | 34.9 nM (active) | 22 nM (active) | 
11 | CC(C)CN(C[C@@H](O)[C@H](Cc1ccccc1)NC(=O)O[C@H]1CO[C@H]2OCC[C@H]21)S(=O)(=O)c1ccc(N)cc1 | inactive | inactive | inactive |  |  |  |  | 3720 nM (active) |  | 
12 | COc1ccc2ccc(=O)oc2c1CC=C(C)C | inactive | inactive | inactive |  |  |  |  | inactive |  | 
13 | CC(C)(C)NC(=O)[C@H]1CN(Cc2cccnc2)CCN1C[C@@H](O)C[C@@H](Cc1ccccc1)C(=O)N[C@H]1c2ccccc2C[C@H]1O | inactive | inactive | inactive |  |  |  |  | inactive |  | 
14 | C[C@@H]1[C@H](O)[C@@H](C)C=CC=CC=CC=CC=CC=CC=C[C@H](O[C@@H]2O[C@H](C)[C@H](O)[C@H](N)[C@@H]2O)C[C@@H]2O[C@](O)(C[C@@H](O)C[C@@H](O)[C@H](O)CC[C@@H](O)C[C@@H](O)CC(=O)O[C@H]1C)C[C@H](O)[C@@H]2C(=O)O | inactive | inactive | inactive | inactive |  |  | inactive | inactive | inactive | inactive
15 | Nc1ncn([C@@H]2O[C@H](CO)[C@@H](O)[C@@H]2O)c(=O)n1 | 16600 nM (active) | 7430 nM (active) | 16600 nM (active) |  |  |  |  | 9350 nM (active) | 4690 nM (active) | 10500 nM (active)
16 | CC=C1C2C=C(C)CC1(N)c1ccc(=O)[nH]c1C2 (configuration not stated) | inactive | inactive | inactive | inactive |  |  | inactive |  | inactive | inactive
17 | CO[C@H]1C(=O)[C@]2(C)[C@@H](OC)C[C@H]3OC[C@@]3(OC(C)=O)[C@H]2[C@H](OC(=O)c2ccccc2)[C@]2(O)C[C@H](OC(=O)[C@H](O)[C@@H](NC(=O)OC(C)(C)C)c3ccccc3)C(C)=C1C2(C)C | 13.2 nM (active) | 13.2 nM (active) | 2.1 nM (active) | 14.8 nM (active) |  | 7.9 nM (active) |  |  |  | 4.2 nM (active)
18 | N=C1SC(=Cc2ccc(-c3ccc4c(c3)C(=O)NC4=O)o2)C(=O)N1c1ccc(Br)cc1 | inactive | inactive | inactive | inactive |  |  | inactive |  |  | 13200 nM (active)
19 | Cc1c(O)cccc1C(=O)N[C@@H](CSc1ccccc1)[C@H](O)CN1C[C@H]2CCCC[C@@H]2C[C@@H]1C(=O)NC(C)(C)C | inactive | inactive | inactive | inactive |  |  | inactive | inactive |  | inactive
20 | COc1cccc2c1C(=O)c1c(O)c3c(c(O)c1C2=O)C[C@@](O)(C(C)=O)C[C@H]3O[C@H]1C[C@H](N)[C@H](O)[C@H](C)O1 | 264 nM (active) | 235 nM (active) | 264 nM (active) | 209 nM (active) |  |  | 209 nM (active) | 83.3 nM (active) | 83.3 nM (active) | 46.9 nM (active)
21 | Cc1ccc(NC(=O)c2cccc(N(C)C)c2)cc1NC(=O)c1ccc(O)cc1 | inactive | inactive | inactive | inactive |  | inactive | inactive | inactive | inactive | inactive
22 | O=C1NC(=O)C(=Cc2ccc3c(c2)OC(F)(F)O3)S1 | inactive | inactive | inactive | inactive |  |  | inactive | inactive | inactive | 
23 | OC1CCC(Nc2ncc3nc(Nc4c(F)cc(F)cc4F)n([C@@H]4CCOC4)c3n2)CC1 (some centres not stated) | inactive | inactive | inactive | inactive |  |  | inactive |  | inactive | 
